CCT chaperon mod – changes cytosolic chaperonin activity; purified chaperonin ATPase assay, HTRF ADP detection, 30 min; actives 0.3% (n = 360,000); activity change, % (no concentration beside the values), hits read low; in the data active = activity change below about -30%
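ATPase activity: ADP formed was measured by HTRF Transcreener (665/615 nm ratio) after 30 min at 37 deg C with 10 uM ATP. Compounds screened at one 76 uM concentration against 40 or 20 nM TRiC in Tris pH 7.4/KCl/MgCl2/DTT buffer.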
MmCpn inh – blocks the Methanococcus maripaludis chaperonin Mm-Cpn | purified Mm-Cpn ATPase, ADP Transcreener TR-FRET | Potency, µM (top dose mostly 76.9 µM), inactives show at the highest dose activity, negative = inhibition, hits mostly inhibitors | actives 0.031% (n = 330,000) | AID 504842; note: potency is the fitted concentration of half-maximal effect; nearly all actives have a fitted effect of over 80% in size
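Eu-cryptate anti-ADP/ADP-d2 competition gives a ratio inversely related to ADP. Enzyme at 25 nM was pre-exposed to compound for 10 min, then given 10 uM ATP for 30 min, 37°C throughout.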
Sfp PPTase inh – Sfp phosphopantetheinyl transferase inhibition | Q9F4F7 | Biochemical Sfp PPTase activity, qHTS | Potency, µM, for the others: largest response in the series, negative = inhibition, hits mostly inhibitors | actives 3.5% (n = 310,000);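 note: the enzyme is Sfp with the accession as filed and its product quenches rhodamine fluorescence; potency is the fitted concentration of half-maximal effect; 0% = enzyme reaction without inhibitor and -100% = no enzyme wells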
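With Hepes-Na pH 7.6 buffer containing 10 mM MgCl2, Sfp (15 nM) modified BHQ-2-YbbR (12.5 uM) using rhodamine-CoA (5 uM). Two reads 30 minutes apart at 525/598 nm yielded each well's rate.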
PLK1 PBD inh – PLK1 (human) polo-box domain binding inhibition; Potency, µM, inactives show max response, negative = inhibition, hits mostly inhibitors; P53350; Plk1 PBD binding of FITC phosphopeptide, fluorescence polarization; actives 2.8% (n = 360,000); note: potency is the fitted concentration of half-maximal effect; series mostly up to about 57 µM; nearly all actives have a fitted effect of over 65% in size
G9a block – inhibitors of human histone lysine methyltransferase G9a | Potency, µM (series often up to 102 µM), without a hit: at the top dose activity, negative = inhibition, hits mostly inhibitors | actives 8.8% (n = 350,000) | G9a H3K9 monomethylation, AlphaScreen, 2 h; note: potency is the fitted concentration of half-maximal effect; nearly all actives have a fitted effect of over 75% in size
Target sequence (Q96KQ7 913-1193 limits assumed): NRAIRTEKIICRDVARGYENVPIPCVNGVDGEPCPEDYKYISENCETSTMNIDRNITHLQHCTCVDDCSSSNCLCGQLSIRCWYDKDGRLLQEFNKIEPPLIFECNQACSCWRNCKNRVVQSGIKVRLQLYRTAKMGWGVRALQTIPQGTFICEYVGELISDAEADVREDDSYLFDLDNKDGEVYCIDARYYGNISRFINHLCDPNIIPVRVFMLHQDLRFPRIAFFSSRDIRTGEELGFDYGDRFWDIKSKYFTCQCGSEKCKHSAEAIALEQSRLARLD
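AlphaScreen detection with an anti-monomethyl H3K9 antibody quantified product after a 2 h room-temperature reaction containing 500 nM biotinylated H3K9 peptide, 20 µM SAM and 20 nM enzyme, which had been preincubated 15 min with compound.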
VDR inh – vitamin D3 receptor (human) inhibition | P11473 | VDR-SRC2-3 peptide fluorescence polarization, 2 h | Potency, µM, inactives show max response, negative = inhibition, most hits filed as inhibitors | actives 0.93% (n = 400,000); note: potency is the fitted concentration of half-maximal effect
Target sequence (P11473 whole entry, looked up): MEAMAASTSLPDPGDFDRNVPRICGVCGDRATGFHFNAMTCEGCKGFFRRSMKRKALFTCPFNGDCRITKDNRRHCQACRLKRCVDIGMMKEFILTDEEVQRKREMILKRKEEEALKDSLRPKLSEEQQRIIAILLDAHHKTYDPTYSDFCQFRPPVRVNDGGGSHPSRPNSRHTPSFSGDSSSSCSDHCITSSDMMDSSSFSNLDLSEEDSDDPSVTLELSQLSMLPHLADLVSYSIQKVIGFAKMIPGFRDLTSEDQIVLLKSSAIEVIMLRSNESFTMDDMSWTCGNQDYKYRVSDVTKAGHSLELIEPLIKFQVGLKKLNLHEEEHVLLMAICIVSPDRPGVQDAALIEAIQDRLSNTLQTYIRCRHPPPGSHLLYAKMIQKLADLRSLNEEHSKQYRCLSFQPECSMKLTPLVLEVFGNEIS
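Fluorescence polarization assay measuring small-molecule disruption of VDR binding to the coregulator peptide SRC2-3. Compounds were pin-transferred (23 nl) into the reagent mix and incubated 2 h at room temperature before reading.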
* = called active by the depositor; ? = inconclusive; / = no result given; [ ] = remark or other dose. Only some compounds are listed: those with a hit (about 10% of all), similar ones and a draw of the others. Unless noted, calls come from the whole dose curve; as a rule, active = well fitted curve in the direction sought with a large enough effect; inconclusive = small, poorly fitted or top-dose-only effect, or another doubt; inactive = no such curve, though single readings can be large; an effect the other way counts as inactive or inconclusive. Unless noted, % is set by controls: 0 for no effect and ±100 for the full control effect.

SMILES	CCT chaperon mod	MmCpn inh	Sfp PPTase inh	PLK1 PBD inh	G9a block	VDR inh
Oc1ccc(N=Cc2ccc(OCc3ccccc3)cc2)cc1	-0.1	-10.5%	?	?	2.51µM*	?
CCCCOc1ccc(C(=O)NCC(=O)N(C)CC(=O)Nc2ccc(N3CCOCC3)cc2)cc1	-2.6	-0.7%	/	-11.8%	25.1µM*	-14.6%
O=C1C(=O)N(CCCN2CCOCC2)C(c2ccc(F)cc2)/C1=C(/O)c1ccccc1 (stereo not drawn)	-2.9	1.0%	3.9%	-3.3%	?	-19.3%
S=c1[nH]nc(-c2cccc(Cl)c2)n1/N=C/c1ccco1	1.0	2.2%	50.1µM*	-21.4%	3.55µM*	-15.3%
COc1ccc(CNC2C[C@H]3CCCC(=O)N4CC[C@@H](C2)[C@@H]34)cc1 (stereo partly drawn)	0.1	1.6%	9.2%	-15.5%	37.0%	5.3%
COc1ccc(C)cc1NC(=O)CSc1nnc(-c2ccco2)n1N	-2.9	-1.7%	8.4%	-7.4%	7.3%[12.7 µM]	12.4%
CN(CCCNC(=O)c1cccc(N2CCCC2=O)c1)c1ccccc1	-0.4	-1.3%	-6.1%	-7.1%	8.91µM*	5.1%
CCc1nn2c(=O)cc(COC(=O)c3ccccc3)nc2s1	/	/	/	/	8.1%[59 µM]	6.9%
CCOC(=O)c1nnn(C(CC)C(=O)Nc2c(C)cccc2C)c1C(=O)OCC (stereo not drawn)	/	/	/	/	-3.0%[59 µM]	0.0%
CC/C(=N/Nc1cccc(C)c1)c1cnnc(SC)n1	-1.1	1.8%	-16.7%	-5.8%	7.08µM*	-2.6%
CCOc1ccc(NC(=O)CCc2nc3cccnc3n2-c2ccccc2)cc1	/	/	/	/	-25.7%[59 µM]	9.7%
COC(=O)c1c(SCC(=O)Nc2cccc(C(F)(F)F)c2)[nH]c2ccccc2c1=O	/	/	/	/	12.4%[59 µM]	17.9%
Nc1ccc(NC(=O)c2cc(Cl)ccc2O)c(Cl)c1	/	/	/	/	/	4.0%
O=C(NCc1cccnc1)c1ccc2c(=O)n(CCCN3CCCC3=O)c(=S)[nH]c2c1	0.7	-2.9%	-1.9%	-7.6%	39.8µM*	-3.3%
COc1ccc(N2CC(NC(=O)c3ccc(Br)o3)CC2=O)cc1 (stereo not drawn)	/	/	/	/	0.4%[59 µM]	2.6%
Cc1ccc(C2=C/C(=C/c3cccnc3)C(=O)O2)c(C)c1	2.4	-1.6%	50.1µM*	-4.5%	?	-19.4%
CN=C(NC#N)Nc1ccc(C2=NNC(=O)C[C@@H]2C)cc1	/	/	5.4%	/	/	/
Cc1ccc(-c2ccc(C3C4C=CCC(C)C4C(=O)N3Cc3ccccc3)c(F)c2)cc1 (stereo not drawn)	/	/	?	/	/	-9.4%
Cc1ccc(-c2cc(C(=O)N3CCCCCC3)no2)cc1	1.8	0.7%	6.3%	-5.4%	9.1%	-0.6%
COc1ccccc1Cc1nc2ccccc2nc1SCC(=O)NCc1ccccc1Cl	/	/	/	/	11.0%[59 µM]	12.8%
[C-]#[N+]c1cc(-c2ccncc2)c(C)[nH]c1=O	/	/	-1.7%	/	17.7%[59 µM]	-5.2%
CCOC(=O)C1=C(N)n2c(s/c(=C\c3ccco3)c2=O)=C(C(=O)OC(C)C)C1c1ccco1 (stereo not drawn)	-1.0	0.4%	-7.3%	-8.8%	28.2µM*	28.1%
Cc1ccccc1C(=O)n1nc(-c2ccco2)nc1NCc1ccc(Cl)cc1	/	/	/	/	5.1%[59 µM]	9.0%
O=C1c2cccc3c2[C@@H](CCC3)CN1[C@@H]1CN2CCC1CC2	/	/	2.6%	/	-27.3%[12.7 µM]	1.5%
Fc1cc2[nH]c(=S)[nH]c2c(Br)c1N1CCSCC1	-1.2	-0.9%	50.1µM*	26.7µM*	10µM*	-13.9%
SMILES	CCT chaperon mod	MmCpn inh	Sfp PPTase inh	PLK1 PBD inh	G9a block	VDR inh
Cc1ccc(SC2CC(=O)N(c3ccc4c(c3)OCCO4)C2=O)cc1 (stereo not drawn)	0.1	-1.3%	15.2%	-21.9%	?	19.1%
CC1CCN(S(=O)(=O)c2nnc(NC(=O)c3ccc(C(C)C)cc3)s2)CC1	/	/	/	/	14.1µM*	7.0%
O=C1c2cccc3cccc(c23)C(=O)N1CC1CCN(CC(O)COc2ccc3ccccc3c2)CC1 (stereo not drawn)	0.7	-1.1%	8.5%	-8.8%	10µM*	-5.0%
COCCN(C/C=C/c1ccccc1)C/C=C/c1ccccc1	0.8	-4.6%	-19.1%	-4.3%	7.08µM*	-13.1%
Cc1cccc(Nc2c(-c3ccsc3)nc3nc(C)cc(C)n23)c1	/	/	/	/	-24.5%[59 µM]	3.8%
CC(=O)Nc1ccc(S(=O)(=O)Nc2cc([N+](=O)[O-])ccc2C)cc1	0.4	1.6%	20.1%	6.7µM*	?	?
COc1cccc(N=CC=C2OC(C)(C)C(C)(C)O2)c1	-2.5	-0.7%	-8.7%	-19.3%	35.5µM*	19.1%
O=C(COc1ccccc1)Nc1nnc2n1CCS2	/	/	/	/	1.41µM*	9.7%
Cn1c(=O)[nH]c(=O)c2cc(C(=O)c3cc(F)ccc3O)cnc21	-3.6	0.8%	23.7%	-4.8%	1.4%	-1.4%
CCC(=O)N[C@@H]1CC(C(C)(C)NC(=O)CC)CC=C1C (stereo partly drawn)	-3.2	0.6%	18.1%	29.9µM*	-41.3%	?
Cc1cc(C(C)(C)C)ccc1OCCn1ccnc1	0.6	-4.7%	-9.0%	2.7%	22.4µM*	11.1%
Cn1sc(NC(=O)c2ccc(Cl)cc2)nc1=O	-0.3	1.2%	56.2µM*	-8.1%	39.8µM*	-7.2%
COc1ccc(C2Sc3ccccc3N(CCN(C)C)C(=O)[C@@H]2OC(C)=O)cc1 (stereo partly drawn)	/	/	14.0%	/	/	/
COc1ccc2c(c1)CC/C(=C\Nc1ccc3c(c1)OCO3)C2=O	-1.0	-21.2%	22.4µM*	-17.8%	2.51µM*	-14.4%
COC(=O)c1c(-c2ccco2)csc1NC(=O)C1CC=CCC1C(=O)O (stereo not drawn)	2.0	-25.4%	12.6µM*	-6.3%	?	-5.4%
Cc1ccc(N2CC(C)Cn3c2nc2c3c(=O)n(Cc3cccc(Cl)c3)c(=O)n2C)cc1 (stereo not drawn)	/	/	/	/	-40.6%[59 µM]	23.8%
CCOc1cc(N2CCOCC2)c(OCC)cc1NC(=O)Cc1cccc2ccccc12	-0.7	0.3%	-28.6%	-11.6%	3.55µM*	5.4%
CN(CC(=O)NCc1ccccc1)S(=O)(=O)c1ccc2[nH]c3c(c2c1)CCCC3	/	/	/	/	?	10.5%
COc1cccc(/C=N/NC(=O)CCn2nnc3ccccc32)c1	0.7	1.1%	11.5%	7.52µM*	1.6%	-4.7%
O=C(O)C1CC(=O)N(c2ccc3c(c2)OCCO3)C1 (stereo not drawn)	-14.6	-0.4%	4.4%	2.99µM*	-26.4%[59 µM]	-22.0%
CCn1c(C)c(P(=O)(N2CCOCC2)N2CCOCC2)c2ccccc21	0.6	1.3%	6.9%	3.2%	9.5%	-1.9%
O=C(OCc1ccccc1)[C@@H]1COC(c2ccc(Br)cc2)=N1	/	/	1.3%	/	44.9%	-0.3%
CCOC(=O)N1CCN(C(=O)/C=C/c2ccc([N+](=O)[O-])cc2)CC1	0.8	0.9%	5.5%	-13.9%	-10.9%	-15.4%
CCOC(=O)N1CCN(CC(=O)Nc2nc3ccc(OC)cc3s2)CC1	1.2	0.5%	3.6%	6.1%	/	4.6%
CCCc1cc(=O)[nH]c(SCC(=O)N(C)CC(=O)Nc2ccccc2CC)n1	-2.2	0.6%	0.4%	26.7µM*	-1.0%[59 µM]	?
CCCC(NC(=S)NCC1CCCO1)C12CC3CC(CC(C3)C1)C2 (stereo not drawn)	-2.8	-0.5%	2.2%	-10.9%	12.6µM*	-11.2%
